Records with an inconclusive call do not appear. The source made the active and inactive calls. The call rests on the fitted dose curve; in most records, active means well fitted curve in the direction sought with a large enough effect; inconclusive means small, poorly fitted or top-dose-only effect, or another doubt; inactive means no such curve, though single readings can be large; an effect the other way counts as inactive or inconclusive.
biological target: Rap guanine nucleotide exchange factor 3 (Homo sapiens) (UniProt O95398); assay: Confirmatory qHTS for antagonist of cAMP-regulated guanine nucleotide exchange factor 3 (EPAC1) (AID 1645880); details: EPAC1 Rap1B-BODIPY-GDP exchange, fluorescence; series mostly up to 115 µM; activity, negative = inhibition: at the top concentration; further: nearly all actives have a fitted effect of over 55% in size;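 on activity, negative = inhibition: plate controls were DMSO only for no effect and full effect of the ATA control for full effect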
Sequence (O95398 whole entry, looked up): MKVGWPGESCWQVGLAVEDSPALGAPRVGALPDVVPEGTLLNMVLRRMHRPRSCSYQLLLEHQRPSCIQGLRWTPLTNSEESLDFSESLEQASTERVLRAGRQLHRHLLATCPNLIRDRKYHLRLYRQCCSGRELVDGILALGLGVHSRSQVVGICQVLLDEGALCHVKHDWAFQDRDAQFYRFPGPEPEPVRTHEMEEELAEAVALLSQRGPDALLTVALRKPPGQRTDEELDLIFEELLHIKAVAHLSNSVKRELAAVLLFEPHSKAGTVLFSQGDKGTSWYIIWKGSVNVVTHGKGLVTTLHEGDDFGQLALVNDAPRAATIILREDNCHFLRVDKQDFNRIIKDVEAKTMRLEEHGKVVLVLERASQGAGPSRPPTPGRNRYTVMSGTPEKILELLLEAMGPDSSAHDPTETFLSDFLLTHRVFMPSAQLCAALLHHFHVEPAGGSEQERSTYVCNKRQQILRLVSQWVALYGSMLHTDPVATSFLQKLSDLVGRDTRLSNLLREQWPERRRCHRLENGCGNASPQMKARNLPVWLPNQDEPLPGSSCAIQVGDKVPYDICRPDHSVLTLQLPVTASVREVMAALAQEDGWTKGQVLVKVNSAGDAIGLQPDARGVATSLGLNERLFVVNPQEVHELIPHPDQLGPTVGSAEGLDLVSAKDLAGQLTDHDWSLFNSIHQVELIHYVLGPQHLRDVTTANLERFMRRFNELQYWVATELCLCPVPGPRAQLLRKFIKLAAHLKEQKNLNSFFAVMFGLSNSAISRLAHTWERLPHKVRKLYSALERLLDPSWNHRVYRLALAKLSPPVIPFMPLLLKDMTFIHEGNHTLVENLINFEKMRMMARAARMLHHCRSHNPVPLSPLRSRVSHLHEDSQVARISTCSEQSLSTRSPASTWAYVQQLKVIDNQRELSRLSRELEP
How it was run: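 Released BODIPY-GDP fluoresces less than Rap1-bound BODIPY-GDP; the signal is followed at 480/540 nm at 5-min intervals over 30 min, after 5 min at room temperature. Reactions contain 100 nM EPAC1, 250 nM RAP1B-BODIPY-GDP and 50 uM GDP; results are normalized to ATA and DMSO.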
Potency means the concentration at half of the fitted maximal effect.

activity, negative = inhibition, inactive:
CCOc1ccc(CCNC(=O)c2cccc(S(=O)(=O)N3CCCCC3)c2)cc1OCC -18.9%, C=CCCCN(Cc1ccccc1)S(=O)(=O)c1ccccc1Br -23.8%, CCCCCN(C(=O)CCC(=O)OCc1ccc(C(C)C)cc1)c1c(N)n(CCCC)c(=O)[nH]c1=O -12.6%, COc1ccc(Br)cc1CNC(=O)c1ccc2nc(C(C)C)oc2c1 -23.5%, Cc1ccc2c(c1)C=CC(C#N)N2C(=O)c1ccccc1 (stereo not drawn) -27%, CC(C)OC(=O)c1c(-c2ccccc2)c(-c2ccccc2)nn(C)c1=O -14.2%, CCN1C/C(=C/c2ccc(N3CCOCC3)cc2)C(=O)/C(=C/c2ccc(N3CCOCC3)cc2)C1 73.7%, O=C(O)C(c1ccccc1)N1C(=O)/C(=C\c2ccc(-c3ccccc3Cl)o2)SC1=S (stereo not drawn) 42.6%, Cc1ccc(CN(C(=O)COc2cccc(Cl)c2)c2ccccn2)o1 -23.9%, CC(Sc1ccccc1)C(=O)NNC(=O)c1csc(N2CCOCC2)n1 (stereo not drawn) -14%, Cc1ccc(NC(=O)N2CCN(c3nnc(C)c4c(C)n(-c5ccc(Cl)cc5)nc34)CC2)c(C)c1 -6.45%, CC1(C)Cc2ccccc2-c2nnc(-c3ccc4ccccc4n3)n21 -19.3%, COc1ccc(NC(=O)c2ccc(NC3=NC4CS(=O)(=O)CC4S3)cc2)cc1 (stereo not drawn) -10.6%, COc1cc2c(cc1OC)-c1cc(NC3CCCCC3)nc(=O)n1CC2 -19.7%, Cc1ccccc1OCc1nc2ccccc2n1Cc1ccccc1Cl -22.6%, CCOC(=O)C1CCN(C(=O)c2cccc(S(=O)(=O)N(CC)c3ccccc3)c2)CC1 -26.7%, CN(C)c1ccc(/C=C/C(=O)c2ccc3c(c2)OCO3)cc1 55.8%, COc1ccccc1Sc1nc(-c2ccccc2)ncc1OC -19.9%, O=C(NCC1CCCO1)c1ccc(C(=O)NCC2CCCO2)cc1 (stereo not drawn) -13.8%, COC(=O)C1(Cc2ccccc2)NC(c2ccc(F)cc2)C2C(=O)N(C)C(=O)C21 (stereo not drawn) -13.2%, CCCC1CC(c2csc(N)n2)CCO1 (stereo not drawn) -18.3%, CCOc1cccc(CC(=O)NCc2ccc3c(c2)CCN3C(C)=O)c1OCC -13.5%, O=C(COc1ccc(F)cc1)Nc1nccs1 -8.86%, COC(=O)C1=CN(c2ccc(F)cc2)C(N)=C(C#N)C1c1cccc(OC)c1OC (stereo not drawn) -14.8%, Cc1ccc(Cl)cc1NC(=O)c1ccccc1OCC(=O)Nc1ccc(Cl)cc1 -29.1%, CC(C)(C)c1nc(-c2ccccc2)nc2c1OCCC2 -17.5%, COc1ccc(-c2oc3cccnc3c2C#CCO)cc1 -20%, COC(=O)c1cc(OC)nc2ccc(Br)cc12 -9.93%, CCOC(=O)c1cc2n(c1N)-c1ccccc1C2=O 17.6%, CCN(CC(=O)Nc1ccccc1C(F)(F)F)C(=O)CCOc1ccccc1C -25.4%, Cc1sc(N)c(C(=O)c2ccccc2Cl)c1C -18.9%, COc1ccc(N2CCN(C(=O)c3cc(C)on3)CC2)cc1 -17.5%, COc1ccc(N(C)S(=O)(=O)c2cccc3nsnc23)cc1 -7.99%

Potency, active:
CC(/C=C1\SC(=S)N(NS(=O)(=O)c2ccccc2)C1=O)=C\c1ccccc1 22.4 µM, NC(=O)c1sc(=S)n2c1[nH]c(=O)c1sccc12 16.9 µM, COc1cc(/C=C2\SC(=S)N(NS(=O)(=O)c3ccc(C)cc3)C2=O)cc(OC)c1OC 26.9 µM, CCOC(=O)c1sc(N=NC2=C(O)CCCC2=O)c(C(=O)OCC)c1C 8.91 µM, COc1cccc(OCCOc2ccc(/C=C3\C(=N)N4N=C(S(C)(=O)=O)SC4=NC3=O)cc2OC)c1 37.9 µM, O=C(NS(=O)(=O)c1ccc2ccc(S(=O)(=O)NCCSc3ccccc3)cc2c1)c1cccc2ccccc12 42.6 µM

biological target: Rap guanine nucleotide exchange factor 3 (Homo sapiens) (UniProt O95398); assay: Confirmatory qHTS for agonist of cAMP-regulated guanine nucleotide exchange factor 3 (EPAC1) (AID 1645881); details: EPAC1 Rap1B BODIPY-GDP exchange fluorescence; series mostly up to 154 µM; activation: at the top concentration; further: nearly all actives have a fitted effect of over 75% in size;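 on activation: EPAC1 catalysed release of BODIPY-GDP from Rap1B seen as fluorescence loss; 100% = effect of cAMP agonist control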

activation, inactive:
CCOc1ccc(CCNC(=O)c2cccc(S(=O)(=O)N3CCCCC3)c2)cc1OCC 8.52%, C=CCCCN(Cc1ccccc1)S(=O)(=O)c1ccccc1Br -2.97%, CCCCCN(C(=O)CCC(=O)OCc1ccc(C(C)C)cc1)c1c(N)n(CCCC)c(=O)[nH]c1=O -7.65%, COc1ccc(Br)cc1CNC(=O)c1ccc2nc(C(C)C)oc2c1 11.4%, Cc1ccc2c(c1)C=CC(C#N)N2C(=O)c1ccccc1 (stereo not drawn) 15.9%, CC(/C=C1\SC(=S)N(NS(=O)(=O)c2ccccc2)C1=O)=C\c1ccccc1 -6.34%, CC(C)OC(=O)c1c(-c2ccccc2)c(-c2ccccc2)nn(C)c1=O 7.35%, O=C(O)C(c1ccccc1)N1C(=O)/C(=C\c2ccc(-c3ccccc3Cl)o2)SC1=S (stereo not drawn) -230%, Cc1ccc(CN(C(=O)COc2cccc(Cl)c2)c2ccccn2)o1 32.8%, CC(Sc1ccccc1)C(=O)NNC(=O)c1csc(N2CCOCC2)n1 (stereo not drawn) 3.86%, NC(=O)c1sc(=S)n2c1[nH]c(=O)c1sccc12 -7.78%, Cc1ccc(NC(=O)N2CCN(c3nnc(C)c4c(C)n(-c5ccc(Cl)cc5)nc34)CC2)c(C)c1 5.87%, COc1cc(/C=C2\SC(=S)N(NS(=O)(=O)c3ccc(C)cc3)C2=O)cc(OC)c1OC -24%, CC1(C)Cc2ccccc2-c2nnc(-c3ccc4ccccc4n3)n21 3.73%, COc1ccc(NC(=O)c2ccc(NC3=NC4CS(=O)(=O)CC4S3)cc2)cc1 (stereo not drawn) 1.89%, COc1cc2c(cc1OC)-c1cc(NC3CCCCC3)nc(=O)n1CC2 0.468%, Cc1ccccc1OCc1nc2ccccc2n1Cc1ccccc1Cl -2.31%, CCOC(=O)C1CCN(C(=O)c2cccc(S(=O)(=O)N(CC)c3ccccc3)c2)CC1 6.34%, COc1ccccc1Sc1nc(-c2ccccc2)ncc1OC 18.6%, O=C(NCC1CCCO1)c1ccc(C(=O)NCC2CCCO2)cc1 (stereo not drawn) 1.17%, CCOC(=O)c1sc(N=NC2=C(O)CCCC2=O)c(C(=O)OCC)c1C -23.8%, COC(=O)C1(Cc2ccccc2)NC(c2ccc(F)cc2)C2C(=O)N(C)C(=O)C21 (stereo not drawn) -12.9%, CCCC1CC(c2csc(N)n2)CCO1 (stereo not drawn) 0.803%, CCOc1cccc(CC(=O)NCc2ccc3c(c2)CCN3C(C)=O)c1OCC 16.5%, O=C(COc1ccc(F)cc1)Nc1nccs1 0.246%, COC(=O)C1=CN(c2ccc(F)cc2)C(N)=C(C#N)C1c1cccc(OC)c1OC (stereo not drawn) 8.95%, Cc1ccc(Cl)cc1NC(=O)c1ccccc1OCC(=O)Nc1ccc(Cl)cc1 -7.33%, CC(C)(C)c1nc(-c2ccccc2)nc2c1OCCC2 -5.67%, COc1ccc(-c2oc3cccnc3c2C#CCO)cc1 1.37%, COC(=O)c1cc(OC)nc2ccc(Br)cc12 8.01%, CCN(CC(=O)Nc1ccccc1C(F)(F)F)C(=O)CCOc1ccccc1C -9.97%, COc1cccc(OCCOc2ccc(/C=C3\C(=N)N4N=C(S(C)(=O)=O)SC4=NC3=O)cc2OC)c1 -15%, Cc1sc(N)c(C(=O)c2ccccc2Cl)c1C 12%, O=C(NS(=O)(=O)c1ccc2ccc(S(=O)(=O)NCCSc3ccccc3)cc2c1)c1cccc2ccccc12 -7.42%, COc1ccc(N2CCN(C(=O)c3cc(C)on3)CC2)cc1 8.97%, COc1ccc(N(C)S(=O)(=O)c2cccc3nsnc23)cc1 2.06%

Potency, active:
CCN1C/C(=C/c2ccc(N3CCOCC3)cc2)C(=O)/C(=C/c2ccc(N3CCOCC3)cc2)C1 100 µM, CN(C)c1ccc(/C=C/C(=O)c2ccc3c(c2)OCO3)cc1 112 µM, CCOC(=O)c1cc2n(c1N)-c1ccccc1C2=O 100 µM

Source: PubChem BioAssay (NCATS)
